Assay results published in PubChem BioAssay (NCI).
This is part of a sample that, as a whole, favours compounds with a hit. Of some 83,000 tested, about 20% had one in any assay.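 Step 1: grow cells in 96-well plates. Step 2: add test compound at a single concentration. Step 3: incubate 48 h. Step 4: record percent growth.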 Active and inactive are the calls of the source. The calls were made as follows: active = growth percent below 10; inactive = the rest.

test system: OVCAR-8 ovarian; experiment: NCI-60 one-dose screen, 48 h (100 = growth as untreated, 0 = no growth, -100 = all killed); conditions: 10 µM unless noted

| Structure (SMILES) | growth |
| --- | --- |
| COc1cc(C2CC(c3ccccc3)=NN2C=O)ccc1Oc1nc2c(c(=O)n(C)c(=O)n2C)n1C (stereo unspecified) | 91.3% (inactive) |
| COc1ccc2[nH]cc(C3(c4c[nH]c5ccc(OC)cc45)C(=O)Nc4ccc(F)cc43)c2c1 | 94.4% (inactive) |
| CC1=CC(=O)OC1C/C=C(\C)CCC1[C@@]2(C)CCC[C@@](C)(C(=O)O)C2CC[C@@]1(C)O (stereo partly specified) | 42.8% (inactive) |
| CC1=C(/C=C/C(C)=C/C=C(C(=O)O)\C(C)=C\C(=O)O)C(C)(C)CCC1 | 99.4% (inactive) |
| CCN(CCC#N)c1ccccc1 | 103% (inactive) |
| CCCCOC(=O)c1cc(O)c(O)c(O)c1 | 68.6% (inactive) |
| COc1cccc(-c2nc3sccn3c2-c2ccnc(NCCN3CCCNS3(=O)=O)n2)c1 | 83.8% (inactive) |
| CC(=O)Oc1ccccc1C(=O)Nc1ncc([N+](=O)[O-])s1 | 51.3% (inactive) |
| Cc1ccc([C@H]2c3[nH]c4ccccc4c3C[C@H]3C(=O)N(CCCCCCC(=O)NO)CC(=O)N23)cc1 | 39.5% (inactive) |
| COc1ccc(-c2cc(-c3cn(-c4cccc(Cl)c4)nc3-c3ccc(OC)cc3)[nH]c(=S)n2)cc1 | 84% (inactive) |
| CCn1c(Cc2ccccc2Nc2c(Cl)cccc2Cl)nnc1SCC(=O)Nc1ccccc1C(F)(F)F | 92.8% (inactive) |
| COc1cc(/C=C/c2cc(/C=C/c3ccc(O)c(OC)c3)n(C(=O)c3ccccc3Br)n2)ccc1O | 27.7% (inactive) |
| CCOC(=O)C(Cc1ccccc1)n1c(O)c(/C=N/c2ncc(Cc3ccc(Cl)cc3Cl)s2)sc1=S (stereo unspecified) | 2.66% (active) |
| Cc1nn(-c2cccc(Cl)c2)c(C)c1N=Nc1ccc(Br)cc1 | 97.4% (inactive) |
| O=C(N/N=C\c1cc(Br)ccc1O)c1ccncc1 | 27.5% (inactive) |
| CC(C)OC1OC(OC(C)C)C(OC(C)C)OC1OC(C)C (stereo unspecified) | 94.4% (inactive) |
| COc1ccc2c(c1)C1=NN(C(=O)CO)[C@H](c3ccc(OC(F)(F)F)cc3)[C@@H]1CC2 | 98% (inactive) |
| Cn1c(-c2ccccc2)cc(=O)n1-c1ccccc1 | 107% (inactive) |
| CC(C)(C)c1ccc(C(=O)Nc2sc3cc(O)ccc3c2C(N)=O)cc1 | 81.2% (inactive) |

| Structure (SMILES) | growth |
| --- | --- |
| O=C1N(Cc2ccccc2Cl)c2ccccc2C12NN=C(c1ccccc1)S2 (stereo unspecified) | 45.8% (inactive) |
| CC(=O)c1ccc(N2C(=O)c3ccc(Oc4ccccc4)cc3C2=O)cc1 | 114% (inactive) |
| CC1CCCN(CCCCOc2ccc(-c3ccc(C#N)cc3)cc2)C1 (stereo unspecified) | 82.3% (inactive) |
| CNC(=O)c1c(NC(=O)c2cccc(C(F)(F)F)c2)sc2c1CCC(=O)C2 | 8.86% (active) |
| OC(COCc1ccccc1)COCc1ccccc1 | 106% (inactive) |
| CN1CCCN(CCNc2nccc(-c3c(-c4cccc(O)c4)nc4sccn34)n2)S1(=O)=O | 60.1% (inactive) |
| CC(=O)NC1C(O[C@H]2C[C@H]3[C@@H]4CC=C5C[C@@H](O)CC[C@]5(C)[C@H]4CC[C@]3(C)[C@H]2[C@H](C)C(=O)CCC(C)C)OCC(O)C1O (stereo partly specified) | 66.3% (inactive) |
| CN(C)c1nc(-c2cccs2)n2nc(-c3ccc(Cl)cc3)cc2n1 | 11.8% (inactive) |
| O=C1NN(C(=O)c2ccccc2)C(c2ccc(Cl)c(Cl)c2)=C/C1=C\c1ccccc1[N+](=O)[O-] | 30.3% [6.75 µM] (inactive) |
| COc1ccc(C(=O)OC2C(OC3C(O)COC(O[C@H]4C[C@H]5[C@@H]6CC=C7C[C@@H](O)CC[C@]7(C)[C@H]6CC[C@]5(C)[C@H]4[C@H](C)C(=O)CCC(C)C)C3OC(=O)C(C)C)OCC(O)C2O)cc1 (stereo partly specified) | 36.3% (inactive) |
| CCSCC1CC(O)(c2ccccc2)C(c2ccccc2)C(c2ccc(F)cc2)O1 (stereo unspecified) | 1.93% (active) |
| Nc1c(N)c2ccccc2c2ccccc12 | 99.1% (inactive) |
| Cc1csc(N/N=C/c2ccncc2)n1 | 97.7% (inactive) |
| COc1ccc(-c2cc(C(=O)Nc3ccc(C)cc3)nc3[nH]c(=O)sc23)cc1 | 77.1% (inactive) |
| COc1ccccc1-[n+]1cc(-c2ccc(-c3ccccc3)cc2)n2c1CCCCC2 | 2.74% (active) |
| COc1ccc(/C=N/NC(N)=S)c(OC)n1 | 97.7% (inactive) |
| Nc1c(Br)cc2c(c1Br)Cc1cc(Cl)ccc1-2 | 96.8% (inactive) |
| Nc1nc(NC2CC2)cc(-c2cccc(Cl)c2Cl)n1 | 70% (inactive) |
| COc1cc2c(c(OC)c1O)C(=O)C(OC)C(c1ccc(O)c(O)c1)O2 (stereo unspecified) | 17.1% (inactive) |

test system: OVCAR-5 ovarian; experiment: as above; conditions: 10 µM unless noted

| Structure (SMILES) | growth |
| --- | --- |
| COc1cc(C2CC(c3ccccc3)=NN2C=O)ccc1Oc1nc2c(c(=O)n(C)c(=O)n2C)n1C (stereo unspecified) | 97.6% (inactive) |
| COc1ccc2[nH]cc(C3(c4c[nH]c5ccc(OC)cc45)C(=O)Nc4ccc(F)cc43)c2c1 | 94.1% (inactive) |
| CC1=CC(=O)OC1C/C=C(\C)CCC1[C@@]2(C)CCC[C@@](C)(C(=O)O)C2CC[C@@]1(C)O (stereo partly specified) | 111% (inactive) |
| CC1=C(/C=C/C(C)=C/C=C(C(=O)O)\C(C)=C\C(=O)O)C(C)(C)CCC1 | 97% (inactive) |
| CCN(CCC#N)c1ccccc1 | 102% (inactive) |
| CCCCOC(=O)c1cc(O)c(O)c(O)c1 | 92.2% (inactive) |
| COc1cccc(-c2nc3sccn3c2-c2ccnc(NCCN3CCCNS3(=O)=O)n2)c1 | 112% (inactive) |
| CC(=O)Oc1ccccc1C(=O)Nc1ncc([N+](=O)[O-])s1 | 63.3% (inactive) |
| Cc1ccc([C@H]2c3[nH]c4ccccc4c3C[C@H]3C(=O)N(CCCCCCC(=O)NO)CC(=O)N23)cc1 | 44.7% (inactive) |
| COc1ccc(-c2cc(-c3cn(-c4cccc(Cl)c4)nc3-c3ccc(OC)cc3)[nH]c(=S)n2)cc1 | 97% (inactive) |
| CCn1c(Cc2ccccc2Nc2c(Cl)cccc2Cl)nnc1SCC(=O)Nc1ccccc1C(F)(F)F | 110% (inactive) |
| COc1cc(/C=C/c2cc(/C=C/c3ccc(O)c(OC)c3)n(C(=O)c3ccccc3Br)n2)ccc1O | 84.5% (inactive) |
| CCOC(=O)C(Cc1ccccc1)n1c(O)c(/C=N/c2ncc(Cc3ccc(Cl)cc3Cl)s2)sc1=S (stereo unspecified) | 38.9% (inactive) |
| Cc1nn(-c2cccc(Cl)c2)c(C)c1N=Nc1ccc(Br)cc1 | 94.1% (inactive) |
| O=C(N/N=C\c1cc(Br)ccc1O)c1ccncc1 | 54.8% (inactive) |
| CC(C)OC1OC(OC(C)C)C(OC(C)C)OC1OC(C)C (stereo unspecified) | 102% (inactive) |
| COc1ccc2c(c1)C1=NN(C(=O)CO)[C@H](c3ccc(OC(F)(F)F)cc3)[C@@H]1CC2 | 108% (inactive) |
| Cn1c(-c2ccccc2)cc(=O)n1-c1ccccc1 | 104% (inactive) |
| CC(C)(C)c1ccc(C(=O)Nc2sc3cc(O)ccc3c2C(N)=O)cc1 | 99.3% (inactive) |

| Structure (SMILES) | growth |
| --- | --- |
| O=C1N(Cc2ccccc2Cl)c2ccccc2C12NN=C(c1ccccc1)S2 (stereo unspecified) | 78.6% (inactive) |
| CC(=O)c1ccc(N2C(=O)c3ccc(Oc4ccccc4)cc3C2=O)cc1 | 103% (inactive) |
| CC1CCCN(CCCCOc2ccc(-c3ccc(C#N)cc3)cc2)C1 (stereo unspecified) | 97.1% (inactive) |
| CNC(=O)c1c(NC(=O)c2cccc(C(F)(F)F)c2)sc2c1CCC(=O)C2 | -22.2% (active) |
| OC(COCc1ccccc1)COCc1ccccc1 | 108% (inactive) |
| CN1CCCN(CCNc2nccc(-c3c(-c4cccc(O)c4)nc4sccn34)n2)S1(=O)=O | 80.6% (inactive) |
| CC(=O)NC1C(O[C@H]2C[C@H]3[C@@H]4CC=C5C[C@@H](O)CC[C@]5(C)[C@H]4CC[C@]3(C)[C@H]2[C@H](C)C(=O)CCC(C)C)OCC(O)C1O (stereo partly specified) | 74.2% (inactive) |
| CN(C)c1nc(-c2cccs2)n2nc(-c3ccc(Cl)cc3)cc2n1 | 75.6% (inactive) |
| O=C1NN(C(=O)c2ccccc2)C(c2ccc(Cl)c(Cl)c2)=C/C1=C\c1ccccc1[N+](=O)[O-] | -18.6% [6.75 µM] (active) |
| COc1ccc(C(=O)OC2C(OC3C(O)COC(O[C@H]4C[C@H]5[C@@H]6CC=C7C[C@@H](O)CC[C@]7(C)[C@H]6CC[C@]5(C)[C@H]4[C@H](C)C(=O)CCC(C)C)C3OC(=O)C(C)C)OCC(O)C2O)cc1 (stereo partly specified) | 42% (inactive) |
| CCSCC1CC(O)(c2ccccc2)C(c2ccccc2)C(c2ccc(F)cc2)O1 (stereo unspecified) | -2.48% (active) |
| Nc1c(N)c2ccccc2c2ccccc12 | 107% (inactive) |
| Cc1csc(N/N=C/c2ccncc2)n1 | 112% (inactive) |
| COc1ccc(-c2cc(C(=O)Nc3ccc(C)cc3)nc3[nH]c(=O)sc23)cc1 | 100% (inactive) |
| COc1ccccc1-[n+]1cc(-c2ccc(-c3ccccc3)cc2)n2c1CCCCC2 | 18.4% (inactive) |
| COc1ccc(/C=N/NC(N)=S)c(OC)n1 | 109% (inactive) |
| Nc1c(Br)cc2c(c1Br)Cc1cc(Cl)ccc1-2 | 93.2% (inactive) |
| Nc1nc(NC2CC2)cc(-c2cccc(Cl)c2Cl)n1 | 87.1% (inactive) |
| COc1cc2c(c(OC)c1O)C(=O)C(OC)C(c1ccc(O)c(O)c1)O2 (stereo unspecified) | 42.5% (inactive) |
